About 3,300 (8.5%) of roughly 39,000 compounds were called active. This is one part of a sample in which actives are shown more often than they occur.

Here are results for 38 compounds from the antibiotic and cytotoxicity screens of Wong et al. (2023).

The assay relates to HepG2. Description: cytotoxicity call (relative viability < 0.9). As to conditions: 10 µM.
On to `O=c1c(O)cc([C@H]2Oc3cc(O)cc(O)c3C[C@H]2O)c2cc([C@H]3Oc4cc(O)cc(O)c4C[C@H]3O)cc(O)c(O)c1-2`, for which the cytotoxicity call is “inactive”.

In the case of `CNC[C@@H]1Oc2ccc(NC(=O)Cn3cnnn3)cc2CC(=O)N([C@@H](C)CO)C[C@H]1C`, the cytotoxicity call was “active”.

Regarding `O=S(=O)(NCc1ccco1)N1CCOCC1`, the cytotoxicity call is “inactive”.

For the compound `CC(C)(C)OC(=O)CC[C@]12N=C(c3ccc(OCCCO)cc3)O[C@H]1c1ccccc1CN(C(=O)c1ccccc1)C2=O`, the cytotoxicity call was “inactive”.

In the case of `CC(C)NC(=O)Nc1ccc2c(c1)C(=O)N([C@@H](C)CO)C[C@H](C)[C@@H](CN(C)S(=O)(=O)c1cn(C)cn1)OCCCC[C@H](C)O2`, the cytotoxicity call is “inactive”.

As to `COc1cccc(S(=O)(=O)N[C@H]2CC[C@@H](CC(=O)NC3CCC3)O[C@H]2CO)c1`, the cytotoxicity call was “inactive”.

`O=C(/C=C/c1ccc(O)c(O)c1)O[C@H]1[C@H](O)[C@@H](O)[C@H](OCCc2ccc(O)c(O)c2)O[C@@H]1CO`: the cytotoxicity call was “inactive”.

Turning to `COCC(=O)N(C)C[C@H]1Oc2cc(C#CCN(C)C)ccc2S(=O)(=O)N([C@@H](C)CO)C[C@@H]1C`, the cytotoxicity call is “inactive”.

Take `C[C@H]1CN([C@@H](C)CO)C(=O)Cc2cc(NS(=O)(=O)c3ccccc3)ccc2O[C@@H]1CN(C)S(=O)(=O)c1cn(C)cn1`: the cytotoxicity call is “inactive”.

Regarding `Cc1ccccc1S(=O)(=O)N1C[C@@H](O)COC[C@@H]2O[C@@H](CC(=O)N3CCOCC3)CC[C@H]21`, the cytotoxicity call is “inactive”.

For `COc1ccc(CCN(C)CCCOc2ccc(S(=O)(=O)c3c(C(C)C)c4ccccc4n3C)cc2)cc1OC`, the cytotoxicity call is “active”.

For the compound `CN1N=C(N)c2cn([C@@H]3O[C@H](COP(=O)(O)O)[C@@H](O)[C@H]3O)c3ncnc1c23`, the cytotoxicity call is “inactive”.

Take `C[C@H](CO)N1C[C@H](C)[C@@H](CN(C)Cc2ccc(-c3ccccc3)cc2)Oc2c(NC(=O)Nc3ccc(F)cc3)cccc2C1=O`: the cytotoxicity call was “inactive”.

`C[C@H](CO)N1C[C@H](C)[C@H](CN(C)Cc2ccc(Oc3ccccc3)cc2)Oc2ccc(NC(=O)Nc3cccc4ccccc34)cc2CC1=O`: the cytotoxicity call was “inactive”.

With `CC(C)N1C[C@H](C)[C@@H](CN(C)Cc2cccc(Cl)c2)Oc2c(NC(=O)c3ccncc3)cccc2C1=O`, the cytotoxicity call was “inactive”.

In the case of `COc1ccc2c3c(n(c2c1)C)[C@@H](CO)N(C[C@]13CCN(CC1)Cc1cccc(c1)F)C(=O)Nc1ccc(cc1)F`, the cytotoxicity call was “inactive”.

In the case of `CN(C)S(=O)(=O)N1CCO[C@@H]2CN(c3ncc(F)cn3)C[C@@H]21`, the cytotoxicity call was “inactive”.

With `C[C@H](CO)N1C[C@H](C)[C@H](CN(C)C(=O)Nc2ccccc2)OCCCC[C@H](C)Oc2ccc(NC(=O)c3ccccc3)cc2C1=O`, the cytotoxicity call is “inactive”.

On to `COc1ccc(S(=O)(=O)Nc2ccc3c(c2)C(=O)N([C@@H](C)CO)C[C@@H](C)[C@@H](CN(C)S(=O)(=O)c2ccc(Cl)cc2)OCCCC[C@@H](C)O3)cc1`, for which the cytotoxicity call is “inactive”.

Regarding `C[C@@H]1CN([C@H](C)CO)C(=O)Cc2cc(NC(=O)Nc3ccccc3)ccc2O[C@@H]1CN(C)Cc1ccc(Oc2ccccc2)cc1`, the cytotoxicity call is “active”.

With `C[C@@H]1CN([C@H](C)CO)C(=O)Cc2cc(NC(=O)Nc3ccc(C(F)(F)F)cc3)ccc2O[C@@H]1CN(C)Cc1ccc(-c2ccccc2)cc1`, the cytotoxicity call was “active”.

Regarding `Cc1noc(C2CNC2)n1`, the cytotoxicity call is “inactive”.

Take `C[C@@H]1CCCCO[C@H](CN(C)C(=O)Nc2ccc(C(F)(F)F)cc2)[C@H](C)CN([C@H](C)CO)C(=O)c2cc(NS(=O)(=O)c3ccc(Cl)cc3)ccc2O1`: the cytotoxicity call was “active”.

Regarding `C[C@@H]1CCCCO[C@H](CN(C)C(=O)Cc2ccccc2)[C@@H](C)CN([C@@H](C)CO)C(=O)c2cc(NC(=O)Nc3ccc(C(F)(F)F)cc3)ccc2O1`, the cytotoxicity call was “inactive”.

On to `C[C@@H]1CN([C@H](C)CO)S(=O)(=O)c2ccc(C#CC(C)(C)O)cc2O[C@@H]1CN(C)Cc1ccc(F)cc1`, for which the cytotoxicity call was “inactive”.

Regarding `CSc1nn(C)c2cnn(C)c(=O)c12`, the cytotoxicity call is “inactive”.

`O=C(C[C@@H]1C[C@H]2c3cc(NS(=O)(=O)c4ccccc4)ccc3O[C@H]2[C@H](CO)O1)NCC(F)(F)F`: the cytotoxicity call was “inactive”.

For the compound `CC(C)NC(=O)Nc1ccc2c(c1)CC(=O)N([C@H](C)CO)C[C@@H](C)[C@H](CN(C)S(=O)(=O)c1ccccc1)O2`, the cytotoxicity call is “inactive”.

Consider `C[C@H](CO)N1C[C@H](C)[C@H](CN(C)Cc2ccc(C(F)(F)F)cc2)OCCCC[C@H](C)Oc2ccc(N(C)C)cc2C1=O`, for which the cytotoxicity call was “inactive”.

Turning to `C[C@@H]1CN([C@@H](C)CO)C(=O)c2cccc(NC(=O)c3ccc(-c4nccs4)cc3)c2O[C@@H]1CN(C)S(=O)(=O)c1ccc(Cl)cc1`, the cytotoxicity call is “inactive”.

As to `CC(C)NC(=O)Nc1ccc2c(c1)CC(=O)N([C@@H](C)CO)C[C@H](C)[C@H](CN(C)S(=O)(=O)c1ccc(Cl)cc1)O2`, the cytotoxicity call is “inactive”.

In the case of `Cc1noc(C)c1NC(=O)Nc1ccc2c(c1)C(=O)N([C@@H](C)CO)C[C@@H](C)[C@@H](CN(C)Cc1ccc(C(F)(F)F)cc1)O2`, the cytotoxicity call was “inactive”.

Turning to `C[C@@H]1CN([C@H](C)CO)S(=O)(=O)c2ccc(C#Cc3ccccc3)cc2O[C@@H]1CN(C)C(=O)CN(C)C`, the cytotoxicity call is “active”.

With `COCC(=O)Nc1ccc2c(c1)OC[C@H](C)N(Cc1ccccc1OC)C[C@H](C)[C@@H](OC)CN(C)C2=O`, the cytotoxicity call was “inactive”.

For `COc1ccc2c3c([nH]c2c1)[C@H](CO)N(CC1CCCCC1)C[C@]13CCN(CC1)C(=O)Nc1cccc(c1)F`, the cytotoxicity call is “inactive”.

Consider `COc1ccc(CN(C)C[C@@H]2OCCCC[C@@H](C)Oc3ccc(NC(=O)Nc4ccc5c(c4)OCO5)cc3C(=O)N([C@@H](C)CO)C[C@H]2C)cc1`, for which the cytotoxicity call is “active”.

With `O=C(CCCCCCC(=O)Nc1ccc([C@H]2O[C@H](CSc3nc(-c4ccccc4)c(-c4ccccc4)o3)C[C@H](c3ccc(NC(=O)CCCCCCC(=O)NO)cc3)O2)cc1)NO`, the cytotoxicity call was “inactive”.

In the case of `O=C(C[C@@H]1CC[C@@H]2[C@H](COC[C@@H](O)CN2S(=O)(=O)c2ccccc2F)O1)NCc1ccccc1F`, the cytotoxicity call was “inactive”.
